Test results taken from paper PMC11062922 (Nature Chemical Biology, 2023).
Where two headings read alike, the source gives them in different places.

Key:
Set-up in all cases: species or system human, MV4-11 + K-562 + COLO205 + SK-N-BE2 + OVCAR-8
[1] = tested on: ARAF; conditions: read-out: apparent Kd; compound concentrations: 100 nM and 1000 nM (sheet 'Samples'), CATDS: 5.7058151547421603E-2; n = 1
[2] = tested on: AURKB; conditions: read-out: apparent Kd; compound concentrations: 100 nM and 1000 nM (sheet 'Samples'), CATDS: 7.6313270646160003E-2; n = 1
[3] = tested on: CDK10; conditions: read-out: apparent Kd; compound concentrations: 100 nM and 1000 nM (sheet 'Samples'), CATDS: 4.7356603246951401E-2; n = 1
[4] = tested on: EIF2AK1; conditions: read-out: apparent Kd; compound concentrations: 100 nM and 1000 nM (sheet 'Samples'), CATDS: 9.9444074650609393E-2; n = 1
[5] = tested on: FN3K; conditions: read-out: apparent Kd; compound concentrations: 100 nM and 1000 nM (sheet 'Samples'), CATDS: 5.2169605073521003E-2; n = 1
[6] = tested on: ICK; conditions: read-out: apparent Kd, compound concentrations: 100 nM and 1000 nM (sheet 'Samples'), n = 1
[7] = tested on: LATS1; conditions: read-out: apparent Kd; compound concentrations: 100 nM and 1000 nM (sheet 'Samples'), CATDS: 4.4770495584516998E-2; n = 1
[8] = tested on: MAP2K5; conditions: read-out: apparent Kd; compound concentrations: 100 nM and 1000 nM (sheet 'Samples'), CATDS: 0.11655274425704; n = 1
[9] = tested on: MAP3K2; conditions: read-out: apparent Kd; compound concentrations: 100 nM and 1000 nM (sheet 'Samples'), CATDS: 4.6082371307615597E-2; n = 1
[10] = tested on: MAP3K4; conditions: read-out: apparent Kd; compound concentrations: 100 nM and 1000 nM (sheet 'Samples'), CATDS: 4.8228704879059399E-2; n = 1
[11] = tested on: MAP4K1; conditions: read-out: apparent Kd; compound concentrations: 100 nM and 1000 nM (sheet 'Samples'), CATDS: 4.8558197444370697E-2; n = 1
[12] = tested on: MAP4K2; conditions: read-out: apparent Kd; compound concentrations: 100 nM and 1000 nM (sheet 'Samples'), CATDS: 5.6009475369740498E-2; n = 1
[13] = tested on: MAP4K3; conditions: read-out: apparent Kd; compound concentrations: 100 nM and 1000 nM (sheet 'Samples'), CATDS: 7.0202424980237099E-2; n = 1
[14] = tested on: NEK1; conditions: read-out: apparent Kd; compound concentrations: 100 nM and 1000 nM (sheet 'Samples'), CATDS: 8.0496381389801502E-2; n = 1
[15] = tested on: NEK2; conditions: read-out: apparent Kd; compound concentrations: 100 nM and 1000 nM (sheet 'Samples'), CATDS: 4.3015896259207202E-2; n = 1
[16] = tested on: PKMYT1; conditions: read-out: apparent Kd; compound concentrations: 100 nM and 1000 nM (sheet 'Samples'), CATDS: 4.44842965705885E-2; n = 1
[17] = tested on: PTK6; conditions: read-out: apparent Kd; compound concentrations: 100 nM and 1000 nM (sheet 'Samples'), CATDS: 5.5693628002095402E-2; n = 1
[18] = tested on: RAF1; conditions: read-out: apparent Kd; compound concentrations: 100 nM and 1000 nM (sheet 'Samples'), CATDS: 4.9993718202349699E-2; n = 1
[19] = tested on: ATM; conditions: read-out: apparent Kd, n = 1
[20] = tested on: PIK3C3; conditions: read-out: apparent Kd; compound concentrations:100 nM and 1000 nM (sheet 'Samples'); n = 1
[21] = tested on: AKT2; conditions: read-out: apparent Kd, compound concentrations: 100 nM and 1000 nM (sheet 'Samples'), n = 1
[22] = tested on: PIM2; conditions: read-out: apparent Kd; compound concentrations: 100 nM and 1000 nM (sheet 'Samples'), CATDS: 0.52192336058926703; n = 1
[23] = tested on: CDC7; conditions: read-out: apparent Kd; compound concentrations: 100 nM and 1000 nM (sheet 'Samples'), CATDS: 6.3073958864856297E-2; n = 1
[24] = tested on: CDK16; conditions: read-out: apparent Kd; compound concentrations: 100 nM and 1000 nM (sheet 'Samples'), CATDS: 0.118346075913056; n = 1
[25] = tested on: CDK2; conditions: read-out: apparent Kd; compound concentrations: 100 nM and 1000 nM (sheet 'Samples'), CATDS: 0.141708067448752; n = 1
[26] = tested on: CDKL5; conditions: read-out: apparent Kd; compound concentrations: 100 nM and 1000 nM (sheet 'Samples'), CATDS: 6.5208173112241197E-2; n = 1
[27] = tested on: CLK2; conditions: read-out: apparent Kd; compound concentrations: 100 nM and 1000 nM (sheet 'Samples'), CATDS: 8.0907286547203805E-2; n = 1
[28] = tested on: CLK4; conditions: read-out: apparent Kd; compound concentrations: 100 nM and 1000 nM (sheet 'Samples'), CATDS: 8.1638299421732605E-2; n = 1
[29] = tested on: CSNK2A1;CSNK2A3; conditions: read-out: apparent Kd; compound concentrations: 100 nM and 1000 nM (sheet 'Samples'), CATDS: 6.6778954653333403E-2; n = 1
[30] = tested on: CSNK2A2; conditions: read-out: apparent Kd; compound concentrations: 100 nM and 1000 nM (sheet 'Samples'), CATDS: 7.8455201722788401E-2; n = 1
[31] = tested on: GSK3A; conditions: read-out: apparent Kd; compound concentrations: 100 nM and 1000 nM (sheet 'Samples'), CATDS: 7.3699312386452706E-2; n = 1
[32] = tested on: GSK3B; conditions: read-out: apparent Kd; compound concentrations: 100 nM and 1000 nM (sheet 'Samples'), CATDS: 7.1527025569737807E-2; n = 1
[33] = tested on: CDK6; conditions: read-out: apparent Kd; compound concentrations: 100 nM and 1000 nM (sheet 'Samples'), CATDS: 0.31503634964043797; n = 1
[34] = tested on: MAPKAPK2; conditions: read-out: apparent Kd; compound concentrations: 100 nM and 1000 nM (sheet 'Samples'), CATDS: 0.38970586087063103; n = 1

Cc1ccccc1CC(=O)N1CCc2cc(-c3cn(C)c4ncnc(N)c34)ccc21 [GSK2603346A]
potency estimated from few doses [1]: 942 nM | potency estimated from few doses [2]: 547 nM | potency estimated from few doses [3]: 1450 nM | potency estimated from few doses [4]: 360 nM | potency estimated from few doses [5]: 1140 nM | potency estimated from few doses ([6]; CATDS: 4.7896181585756002E-2): 1410 nM | potency estimated from few doses [7]: 1680 nM | potency estimated from few doses [8]: 287 nM | potency estimated from few doses [9]: 1550 nM | potency estimated from few doses [10]: 1380 nM | potency estimated from few doses [11]: 1360 nM | potency estimated from few doses [12]: 979 nM | potency estimated from few doses [13]: 632 nM | potency estimated from few doses [14]: 501 nM | potency estimated from few doses [15]: 1890 nM | potency estimated from few doses [16]: 1710 nM | potency estimated from few doses [17]: 991 nM | potency estimated from few doses [18]: 1260 nM

Cc1cn2c(=O)cc(N3CCOCC3)nc2n1Cc1cccc(Cl)c1Cl [GSK2334006A]
potency estimated from few doses ([19]; compound concentrations:100 nM and 1000 nM (sheet 'Samples')): 280 nM | potency estimated from few doses [20]: 61.5 nM

Cc1ccc(C(=O)NC2CCCCC2)cc1-c1ccc(C(=O)NCC2CC2)cc1 [GW782907X]
potency estimated from few doses ([21]; CATDS: 0.479844173242639): 1850 nM | potency estimated from few doses [22]: 1560 nM

NS(=O)(=O)c1ccc(N/N=C2\C(=O)Nc3ccc(C(=O)NCCCn4ccnc4)cc32)cc1 [GW290597X]
potency estimated from few doses ([19]; compound concentrations: 100 nM and 1000 nM (sheet 'Samples'), CATDS: 0.20887249405767599): 232 nM | potency estimated from few doses [23]: 2220 nM | potency estimated from few doses [24]: 550 nM | potency estimated from few doses [25]: 409 nM | potency estimated from few doses [26]: 2010 nM | potency estimated from few doses [27]: 1150 nM | potency estimated from few doses [28]: 1130 nM | potency estimated from few doses [29]: 1870 nM | potency estimated from few doses [30]: 1240 nM | potency estimated from few doses [31]: 1440 nM | potency estimated from few doses [32]: 1550 nM | potency estimated from few doses ([6]; CATDS: 7.9134779366863195E-2): 1210 nM

N#Cc1c(NC(=O)c2ccccc2F)sc2c1CCCC2 [GW572738X]
potency estimated from few doses ([21]; CATDS: 0.30677432174967101): 2340 nM | potency estimated from few doses [33]: 2200 nM | potency estimated from few doses [34]: 1460 nM

O=C1NC(=O)C(N2CCc3ccccc32)=C1c1ccc(Cl)cc1 [SB-333612]
potency estimated from few doses ([19]; compound concentrations: 100 nM and 1000 nM (sheet 'Samples'), CATDS: 1): 265 nM
